Reference: PubChem BioAssay (NCI)
Compounds without any hit were thinned out: in the full panel of roughly 79,000, 15% have a hit. A number with no mark means an inactive call. The source made the active and inactive calls. Cut-off read from the data, not from the text of the source: active = growth inhibition above about 70%; inactive = the rest.

Tests used:
[1] = NCI Yeast Anticancer Drug Screen. Data for the rad50 strain (AID 155);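 note: 0% = growth of vehicle-only cultures of the same strain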; conditions: S. cerevisiae rad50 strain growth inhibition, active compounds read high
Method in brief: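 Compounds were tested on a yeast strain with an engineered DNA damage repair alteration; the reported value is growth inhibition normalised to vehicle treatment.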

[2] = NCI Yeast Anticancer Drug Screen. Data for the mec2-1 strain (AID 157); conditions: S. cerevisiae mec2-1 strain, active compounds read high
Method in brief: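 Test agents were screened against the mec2-1 yeast strain, with defined DNA repair or cell cycle alteration. Growth was scored as inhibition against vehicle-only controls.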

[3] = NCI Yeast Anticancer Drug Screen. Data for the sgs1 mgt1 strain (AID 161);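 note: 0% = growth of cultures given vehicle only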; conditions: S. cerevisiae sgs1 mgt1 strain, active compounds read high
Method in brief: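 Mutant yeast exposed to compound; growth scored against vehicle-only wells.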

[4] = NCI Yeast Anticancer Drug Screen. Data for the cln2 rad14 strain (AID 165);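 note: 0% = growth equal to vehicle treated cultures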; conditions: S. cerevisiae cln2 rad14 strain, active compounds read high
Method in brief: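 Growth of compound-exposed yeast (cln2 rad14 genotype) measured and expressed as inhibition relative to vehicle.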

[5] = NCI Yeast Anticancer Drug Screen. Data for the bub3 strain (AID 167); conditions: S. cerevisiae bub3 mutant strain, active compounds read high
Method in brief: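 Growth of a checkpoint-deficient yeast mutant is measured after compound exposure. Values represent inhibition relative to vehicle.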

[6] = NCI Yeast Anticancer Drug Screen. Data for the mlh1 rad18 strain (AID 175); conditions: S. cerevisiae mlh1 rad18 strain growth inhibition, active compounds read high
Method in brief: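 In this whole-cell yeast screen, a strain with altered DNA damage repair is challenged with compound, and its growth is measured against matched vehicle-treated controls.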

[7] = at 5.0 µM (retest, dose inferred, filed as 0.5)
[8] = at 50.0 µM (retest, dose inferred, filed as 5.0)

Structure (SMILES)	growth inhibition [1, 7]	growth inhibition [1, 8]	growth inhibition ([1]; at 50.0 µM)	growth inhibition [2, 7]	growth inhibition [2, 8]	growth inhibition ([2]; at 50.0 µM)	growth inhibition [3, 7]	growth inhibition [3, 8]	growth inhibition ([3]; at 50.0 µM)	growth inhibition [4, 7]	growth inhibition [4, 8]	growth inhibition ([4]; at 50.0 µM)	growth inhibition [5, 7]	growth inhibition [5, 8]	growth inhibition ([5]; at 50.0 µM)	growth inhibition [6, 7]	growth inhibition [6, 8]	growth inhibition ([6]; at 50.0 µM)
O=C1C(c2ccc([N+](=O)[O-])cc2)=C(Cl)C(=O)c2c(O)cccc21	-30%	-22%	71.2% (active)	-3%	-9%	45.1%	0%	-19%	27.8%	8%	0%	1%	3%	-37%	69.2%	-14%	0%	45.4%
N#CSc1ccc2nc(NCO)sc2c1	22%	97% (active)	98.9% (active)	7%	97% (active)	99.3% (active)	18%	98% (active)	99.3% (active)	-9%	89% (active)	96% (active)	12%	97% (active)	95.4% (active)	45%	97% (active)	99.1% (active)
Cc1cc(N(CCOS(C)(=O)=O)CCOS(C)(=O)=O)ccc1C=Nc1ccc(-c2csc(-c3ccc(Br)cc3)n2)cc1	49%	91% (active)	95.5% (active)	47%	95% (active)	94.2% (active)	48%	95% (active)	81.9% (active)	37%	88% (active)	89.5% (active)	11%	85% (active)	76.9% (active)	88% (active)	96% (active)	96.7% (active)
COc1ccccc1C1(c2ccccc2OC)OC(=O)c2ccccc21	3%	14%	77.8% (active)	-1%	12%	60.6%	3%	-18%	80.3% (active)	1%	22%	69%	-2%	17%	77.3% (active)	-6%	33%	76% (active)
CCCCCCCCCCCCCCCCCC[n+]1ccc(C(C)CC)cc1 (stereo not given)	1%	96% (active)	99.3% (active)	12%	98% (active)	99.6% (active)	18%	97% (active)	99.2% (active)	16%	87% (active)	99.1% (active)	29%	96% (active)	99.2% (active)	6%	97% (active)	99.2% (active)
COc1cccc(C2c3cc4c(cc3OC(NNc3ccccc3)C2C)OCO4)c1OC (stereo not given)	14%	94% (active)	73.2% (active)	3%	94% (active)	44.7%	9%	86% (active)	44%	11%	90% (active)	27.1%	4%	94% (active)	34.2%	24%	93% (active)	56.4%
COc1cccc(/C=C2\CCCc3ccccc3C2=O)c1	1%	20%	52.4%	7%	45%	22.3%	14%	67%	80.3% (active)	-7%	6%	26.6%	72% (active)	87% (active)	74.4% (active)	10%	60%	63.6%
CC(C)(C)C(=O)Nc1ccc2c(c1)C(=O)c1ccccc1C2=O	62%	96% (active)	82% (active)	44%	85% (active)	79.2% (active)	44%	91% (active)	80.7% (active)	38%	75% (active)	83.2% (active)	46%	71% (active)	87.5% (active)	62%	96% (active)	86.5% (active)
O=C1C/C(=C\c2ccccc2)C(=O)c2ccccc2N1	0%	20%	57.8%	-3%	16%	41.8%	-9%	27%	76% (active)	1%	6%	33.6%	-23%	19%	67%	-18%	18%	60.5%
Cn1cccc1C(/C=C/c1ccccc1[N+](=O)[O-])c1cccn1C	-2%	20%	18.2%	4%	4%	6.4%	-12%	8%	20.9%	17%	37%	4.35%	-3%	41%	17.6%	-15%	21%	20.2%
CC(C)/C(Cl)=N\OC(=O)Nc1cccc(F)c1	14%	65%	-5.85%	-7%	45%	63%	-6%	96% (active)	82.9% (active)	41%	28%	25.9%	-13%	82% (active)	69.7%	-3%	28%	50.8%
O=C(CCl)OCC(=O)c1ccc(-c2ccccc2)cc1	9%	97% (active)	10.2%	5%	97% (active)	-1.9%	10%	99% (active)	21.2%	28%	95% (active)	10.2%	11%	98% (active)	19.4%	16%	98% (active)	32.4%
CC(O)c1c2c(cc3c1CC1(C3)Cc3cc4c(c(C(C)O)c3C1)CCC4)CCC2 (stereo not given)	-18%	98% (active)	71.1% (active)	-6%	97% (active)	81.4% (active)	-34%	97% (active)	85.9% (active)	1%	97% (active)	86.7% (active)	-50%	97% (active)	87.2% (active)	-17%	97% (active)	88.3% (active)
S=C(N/N=C1/CCCC/C1=N/NC(=S)N1CCOCC1)N1CCOCC1	38%	96% (active)	90.1% (active)	33%	99% (active)	93.7% (active)	40%	99% (active)	91.4% (active)	32%	98% (active)	91.2% (active)	51%	99% (active)	91% (active)	41%	97% (active)	91.2% (active)
COc1ccc(C(CC(=O)c2ccc(C)cc2)Sc2ccccc2N)cc1 (stereo not given)	46%	51%	-9.65%	52%	52%	4.5%	-16%	26%	26.5%	44%	40%	-15.2%	36%	17%	27.5%	35%	50%	8.35%
Cc1c(-c2ccc(C(=N)N)cc2)oc(-c2ccc(C(=N)N)cc2)c1C	88% (active)	98% (active)	89% (active)	84% (active)	98% (active)	90% (active)	92% (active)	99% (active)	88.1% (active)	80% (active)	96% (active)	89% (active)	87% (active)	99% (active)	86% (active)	90% (active)	97% (active)	84.5% (active)
COc1ccc2c(c1)CC/C(=C\c1ccc(OCCN(C)C)cc1)C2=O	12%	19%	40.2%	2%	15%	48.8%	8%	33%	44.8%	8%	-3%	15.4%	12%	25%	20.4%	6%	28%	57%
C/C(=N/NC(N)=O)C1CC(CCC2([N+](=O)[O-])CCC(C)(O)C(/C(C)=N\NC(N)=O)C2)([N+](=O)[O-])CCC1(C)O (stereo not given)	5%	-5%	10.6%	4%	0%	14.1%	3%	-1%	-6.4%	5%	-7%	9.6%	7%	-3%	96.7% (active)	1%	3%	2.1%
Cc1ccc2nc(-c3ccc(N)cc3)sc2c1	9%	42%	75% (active)	-2%	8%	34.5%	-2%	7%	43.9%	-8%	-6%	15%	14%	68%	72.5% (active)	-1%	19%	41.3%
CC1=C(C(=O)NCc2ccccc2)C(c2ccccc2O)C(C(=O)NCc2ccccc2)=C(C)N1	27%	27%	87.3% (active)	17%	17%	85% (active)	17%	17%	79.7% (active)	13%	13%	71.4% (active)	7%	7%	86.4% (active)	15%	15%	78.2% (active)
